{
  "source": "PubChem BioAssay (NCATS)",
  "note": "Records with an inconclusive call do not appear. A number with no mark means an inactive call. The source made the active and inactive calls. Calls follow the shape of the full dose curve. % is scaled to controls: 0 for no effect and ±100 for the full control effect.",
  "data": [
    {"test": "Primary qHTS for inhibitors of MERS-S pseudo-typed particle cell entry (AID 1479149); also: nearly all actives have a fitted effect of over 60% in size", "conditions": "MERS-S pseudotyped particle entry, luciferase; series mostly up to 57.1 µM; activity change, negative = inhibition: at the top concentration", "units": {"activity change, negative = inhibition": "%"}, "values": [
      {"smiles": "C=CC1(C)CC(=O)C2(O)C(C)(O1)C(OC(C)=O)C(OC(=O)CCN(C)C)C1C(C)(C)CCC(O)C12C", "note": "(stereo not drawn)", "outcome": "inactive"},
      {"smiles": "CCC(=O)OC1(C(=O)CCl)C(C)CC2C3CC(F)C4=CC(=O)C=CC4(C)C3(F)C(O)CC21C", "note": "(stereo not drawn)", "activity change, negative = inhibition": -22.8},
      {"smiles": "[Mn].[O]=[Mn][OH].[O]=[Mn][OH]", "outcome": "inactive"},
      {"smiles": "N[C@H](Cc1cnc[nH]1)C(=O)O", "outcome": "inactive"}
    ]},
    {"test": "Primary qHTS for Vero E6 cytotoxicity: counterscreen for inhibitors of SARS-S pseudo-typed particle cell entry (AID 1479150)", "conditions": "cell viability; series mostly up to 57.1 µM; activity change, negative = cytotoxicity: at the top concentration", "values": [
      {"smiles": "CCC(c1ccccc1)c1c(O)c2ccccc2oc1=O", "note": "(stereo not drawn)", "activity change, negative = cytotoxicity": "-11.2%"},
      {"smiles": "CCCCC(=O)N(Cc1ccc(-c2ccccc2-c2nn[nH]n2)cc1)[C@H](C(=O)O)C(C)C", "activity change, negative = cytotoxicity": "-13.4%"},
      {"smiles": "C=C1c2c(Cl)ccc(O)c2C(O)=C2C(=O)[C@@]3(O)C(O)=C(C(N)=O)C(=O)[C@@H](N(C)C)[C@@H]3[C@@H](O)[C@H]12", "activity change, negative = cytotoxicity": "-4.23%"},
      {"smiles": "CC1CCCC(C)N1C(=S)Nc1cccc(C(F)(F)F)c1", "note": "(stereo not drawn)", "activity change, negative = cytotoxicity": "4.93%"},
      {"smiles": "CCCCCCC(=O)O[C@H]1CC[C@H]2[C@@H]3CCc4cc(O)ccc4[C@H]3CC[C@]12C", "outcome": "inactive"},
      {"smiles": "CC(=O)Nc1c(I)c(C(=O)N[C@H]2C(O)O[C@H](CO)[C@@H](O)[C@@H]2O)c(I)c(N(C)C(C)=O)c1I", "note": "(stereo partly drawn)", "activity change, negative = cytotoxicity": "1.79%"},
      {"smiles": "Cn1nnnc1SCC1=C(C(=O)O)N2C(=O)[C@@H](NC(=O)[C@H](OC=O)c3ccccc3)[C@H]2SC1", "outcome": "inactive"},
      {"smiles": "O=C(Nc1ccc(O)cc1)c1ccccc1O", "activity change, negative = cytotoxicity": "-11.3%"},
      {"smiles": "CN(C)CCC(O)(c1ccccc1)c1ccccc1Cl", "note": "(stereo not drawn)", "outcome": "inactive"},
      {"smiles": "CCCOc1cc(N)ccc1C(=O)OCCN(CC)CC", "activity change, negative = cytotoxicity": "-0.457%"},
      {"smiles": "NC(=O)c1ccc[n+]([C@@H]2O[C@H](COP(=O)([O-])OP(=O)(O)OC[C@H]3O[C@@H](n4cnc5c(N)ncnc54)[C@H](O)[C@@H]3O)[C@@H](O)[C@H]2O)c1", "outcome": "inactive"},
      {"smiles": "O=C(c1ccc(F)c(F)c1Nc1ccc(I)cc1F)N1CC(O)([C@@H]2CCCCN2)C1", "outcome": "inactive"},
      {"smiles": "Cc1ncc(COP(=O)(O)O)c(CN)c1O", "outcome": "inactive"},
      {"smiles": "CN1N=C2CCN(C(=O)[C@H](COCc3ccccc3)NC(=O)C(C)(C)N)C[C@]2(Cc2ccccc2)C1=O", "outcome": "inactive"},
      {"smiles": "NC(N)=NCC1COC2(CCCCC2)O1", "note": "(stereo not drawn)", "outcome": "inactive"},
      {"smiles": "C[N+]1(C)CCN(CC(O)(c2ccccc2)C2CCCCC2)CC1", "note": "(stereo not drawn)", "outcome": "inactive"},
      {"smiles": "CCC(C)C(C(=O)OCC[N+](C)(CC)CC)c1ccccc1", "note": "(stereo not drawn)", "outcome": "inactive"},
      {"smiles": "CC(=O)Oc1c(C)cc(OCC(O)CNC(C)C)c(C)c1C", "note": "(stereo not drawn)", "activity change, negative = cytotoxicity": "-4.32% [at 114 µM]"},
      {"smiles": "CC(=O)N(CC(C)C(=O)O)c1c(I)cc(I)c(N)c1I", "note": "(stereo not drawn)", "outcome": "inactive"},
      {"smiles": "C[C@H](Cc1cc2c(c(C(N)=O)c1)N(CCCO)CC2)NCCOc1ccccc1OCC(F)(F)F", "activity change, negative = cytotoxicity": "0.926%"},
      {"smiles": "FCOC(C(F)(F)F)C(F)(F)F", "outcome": "inactive"},
      {"smiles": "N=C(N)c1ccc(/C=C/c2ccc(C(=N)N)cc2O)cc1", "outcome": "inactive"},
      {"smiles": "C#C[C@]1(OC(C)=O)CC[C@H]2[C@@H]3CCC4=CC(=O)CC[C@@H]4[C@H]3CC[C@@]21C", "activity change, negative = cytotoxicity": "-7.27%"},
      {"smiles": "CON=C1C[C@]2(C[C@@H]3C[C@@H](C/C=C(\\C)C[C@@H](C)/C=C/C=C4\\CO[C@@H]5[C@H](O)C(C)=C[C@@H](C(=O)O3)[C@]45O)O2)O[C@H](/C(C)=C/C(C)C)[C@H]1C", "activity change, negative = cytotoxicity": "-1.71%"},
      {"smiles": "CN[C@@H]1[C@@H](O)[C@@H](O[C@@H]2[C@@H](O)[C@H](OC3O[C@H](CN)[C@@H](O)[C@H](O)[C@H]3O)[C@@H](N)C[C@H]2NC(=O)[C@@H](O)CN)OC[C@]1(C)O", "note": "(stereo partly drawn)", "activity change, negative = cytotoxicity": "-12.7% [at 26.4 µM]"},
      {"smiles": "CCC(=O)O[C@@H](OP(=O)(CCCCc1ccccc1)CC(=O)N1C[C@H](C2CCCCC2)C[C@H]1C(=O)O)C(C)C", "note": "(stereo partly drawn)", "outcome": "inactive [at 11.4 µM]"},
      {"smiles": "CC[C@@H]1CCN[C@H](C(=O)N[C@@H]([C@H]2O[C@H](SC)[C@H](O)[C@@H](O)[C@H]2O)[C@H](C)Cl)C1", "activity change, negative = cytotoxicity": "-1.71%"},
      {"smiles": "O=C(O)C(O)[C@H](O)[C@H](O)[C@H](O)[C@H](O)CO", "note": "(stereo partly drawn)", "outcome": "inactive"},
      {"smiles": "Cc1c(C)c2c(c(C)c1OC(=O)CCC(=O)O)CC[C@@](C)(CCC[C@H](C)CCC[C@H](C)CCCC(C)C)O2", "activity change, negative = cytotoxicity": "4.28%"},
      {"smiles": "COc1nc2ccc(Br)cc2cc1[C@@H](c1ccccc1)[C@@](O)(CCN(C)C)c1cccc2ccccc12", "activity change, negative = cytotoxicity": "3.12%"},
      {"smiles": "CC[N+](CC)(CC)CCC(O)(c1ccccc1)C1CCCCC1", "note": "(stereo not drawn)", "outcome": "inactive"},
      {"smiles": "CCCCN(CCCC)C(=S)[S-].CCCCN(CCCC)C(=S)[S-].[Zn+2]", "outcome": "inactive"},
      {"smiles": "C=Cc1c(C)c2cc3nc(c(CC(=O)N[C@@H](CC(=O)O)C(=O)O)c4nc(cc5[nH]c(cc1[nH]2)c(C)c5CC)C(C)=C4C(=O)O)[C@@H](CCC(=O)O)[C@@H]3C", "activity change, negative = cytotoxicity": "1.87%"},
      {"smiles": "CCCCCCCCCCCCCCCCCC(=O)NCCCC[C@H](NC(=O)CC[C@@H](NC(=O)[C@H](C)NC(=O)[C@@H](C)O[C@H]1[C@H](O)[C@@H](CO)OC(O)[C@@H]1NC(C)=O)C(N)=O)C(=O)O", "note": "(stereo partly drawn)", "activity change, negative = cytotoxicity": "2.58%"}
    ]}
  ]
}
